In PubChem BioAssay (NCATS):
Results filed as inconclusive are left out. The source made the active and inactive calls. Calls follow the shape of the dose curve; as a rule, active = well fitted curve in the direction sought with a large enough effect; inconclusive = small, poorly fitted or top-dose-only effect, or another doubt; inactive = no such curve, though single readings can be large; an effect the other way counts as inactive or inconclusive.

Legend:
[1] = biological target: Calcium and integrin-binding protein 1 (Homo sapiens) (UniProt Q99828); experiment: Primary qHTS for Identification of Calcium Integrin Binding Protein 1 (CIB1) Competitor (AID 1508620); conditions: CIB1-GST / FITC-alphaIIb peptide fluorescence polarization; series mostly up to 57.7 µM;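 also: GST tagged CIB1 binding a fluorescein labelled alphaIIb integrin peptide tracer; top concentration of the series differs between compounds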
Calcium and integrin-binding protein 1 (Homo sapiens), sequence (Q99828 whole entry, looked up): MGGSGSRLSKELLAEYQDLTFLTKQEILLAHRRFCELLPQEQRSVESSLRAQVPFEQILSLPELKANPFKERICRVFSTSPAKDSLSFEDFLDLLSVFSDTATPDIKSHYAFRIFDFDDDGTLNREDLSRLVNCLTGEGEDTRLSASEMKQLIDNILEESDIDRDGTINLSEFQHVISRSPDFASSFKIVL
Method in brief: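 Fluorescence polarization competition: GST-tagged CIB1 (1 uM final) preincubated with compound 15 min at room temperature, then FITC-labelled alphaIIb peptide (100 nM final) added. After 15 min at room temperature, polarization read at Ex 480/Em 540.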

[2] = Primary qHTS for inhibitors of nuclear receptor binding SET domain protein 2 (NSD2) in an isogenic RCH-ACV NSD2 p.E1099K mutant (9B) (AID 1645876); conditions: RCH-ACV NSD2 E1099K (9B) viability, CellTiter-Glo, 72 h; series mostly up to 44.9 µM; also: nearly all actives have a fitted effect of over 70% in size
[3] = Primary qHTS for inhibitors of nuclear receptor binding SET domain protein 2 (NSD2) in an RCH-ACV wild type WT cells (2C) (AID 1645877); conditions: RCH-ACV (leukaemia line) NSD2 WT (2C) viability, CellTiter-Glo, 72 h; series mostly up to 44.9 µM; also: nearly all actives have a fitted effect of over 70% in size

Measured: Potency

CC1CCC2C(C(=O)O)=CC3(O)CC(C)(C)CC123 (configuration not stated)
inactive: all assays above

CC(O)/C=C/C1(O)C(C)C(O)C(O[C@@H]2O[C@H](CO)[C@@H](O)[C@H](O)[C@H]2O)CC1(C)C (some centres not stated)
inactive: all assays above

C=C1[C@H](OC(C)=O)[C@H]2[C@@H](OC(=O)c3ccccc3)[C@@H](C)C[C@]2(O)[C@@H](OC(C)=O)[C@H](C)/C=C/C(C)(C)C(=O)[C@H](OC(C)=O)[C@H]1OC(C)=O
inactive: all assays above

Cc1cc(-n2c(=O)[nH]c(=O)n(C)c2=O)ccc1Oc1ccc(SC(F)(F)F)cc1
inactive: all assays above
